Measured values taken from PubChem BioAssay (NCI).
Compounds without any hit were thinned out: in the full panel of roughly 83,000, 20% have a hit.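 For each line, cells grew in 96-well plates with the test compound present at a single concentration for 48 hours.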 A number with no mark means an inactive call. Activity calls are given as the source filed them. Rule for the calls: active = growth percent below 10; inactive = the rest.

Columns and labels:
Assay in all cases: NCI-60 one-dose screen, 48 h (100 = growth as untreated, 0 = no growth, -100 = all killed)
Conditions in all cases: 10 µM unless noted
EKVX NSCLC = system: EKVX NSCLC
SN12C renal = system: SN12C renal
UO-31 renal = system: UO-31 renal
TK-10 renal = system: TK-10 renal
ACHN renal = system: ACHN renal
CAKI-1 renal = system: CAKI-1 renal
A498 renal = system: A498 renal
CCRF-CEM leukemia = system: CCRF-CEM leukemia
MOLT-4 leukemia = system: MOLT-4 leukemia
SR leukemia = system: SR leukemia

SMILES | growth (EKVX NSCLC) | growth (SN12C renal) | growth (UO-31 renal) | growth (TK-10 renal) | growth (ACHN renal) | growth (CAKI-1 renal) | growth (A498 renal) | growth (CCRF-CEM leukemia) | growth (MOLT-4 leukemia) | growth (SR leukemia)
Nc1ccc(S(=O)(=O)Nc2ncccn2)cc1 | 103% | 103% | 94.5% | 114% | 98.6% | 103% | 113% | 101% | 106% | 103%
CC(=O)Oc1ccc(C23c4ccccc4C2(OC(C)=O)c2cc(OC(C)=O)ccc23)cc1 (stereo not given) | 69.4% | 81.7% | 11% | 63.9% | 29.4% | 85.2% | 114% | 41.8% | 67.6% | -2.28% (active)
CCCc1cc(=O)n2c(C(=O)Nc3ccccc3OC)c(C(=O)Nc3ccc(F)cc3)sc2n1 | 52.8% [30 µM] | 58.1% [30 µM] | 19.7% [30 µM] | 37.7% [30 µM] | 20.3% [30 µM] | 5.5% [30 µM] (active) | 90% [30 µM] | 58.4% [30 µM] | 65.8% [30 µM] | 9.34% [30 µM] (active)
O=c1[nH]c(=O)n(C2CC(O)C(CO)O2)cc1C(F)(F)F (stereo not given) | 86.6% | 28.6% | 23.5% | 64.8% | 24.6% | 66.2% | 42.3% | -30.2% (active) | 31.8% | -24.8% (active)
CN(CC(=O)Nc1nc2ccccc2[nH]1)S(=O)(=O)c1ccc(Cl)cc1 | 95.4% | 93.9% | 28.8% | 118% | 83.5% | 89.8% | 91.7% | 44.6% | 58.5% | 89.9%
COC(=O)[C@]12CC[C@@H](C)[C@H](C)[C@@H]1C1=CC[C@@H]3[C@@]4(C)C[C@@H](OC(=O)c5ccco5)[C@H](O)[C@@](C)(CO)[C@@H]4[C@H](O)C[C@@]3(C)[C@]1(C)CC2 | -91.9% (active) | -77.2% (active) | -89.6% (active) | -87.9% (active) | -95% (active) | -98.3% (active) | -94.5% (active) | -87.3% (active) | -75.5% (active) | -91% (active)
O=C1CC(C(F)(F)F)=NN1C(=O)c1nn(-c2ccc(Cl)cc2)cc1O | 79.5% | 80.3% | 67.3% | 122% | 79.3% | 52.8% | 77.8% | 53.1% | 80.4% | -0.46% (active)
S=c1[nH]nc2sc3ccccc3n12 | 116% | 103% | 84.2% | 126% | 99.2% | 110% | 76.1% | 100% | 92.7% | 88.5%
c1ccc(N2CCN(c3nncc4ccccc34)CC2)nc1 | 110% | 102% | 96% | 105% | 115% | 109% | 97.8% | 102% | 106% | 103%
O=C(O)C(=O)O | 103% | 106% | 100% | 93.3% | 91.9% | 99.2% | 92.9% | 102% | 138% | 136%
c1cnc2ccc3ncccc3c2c1 | 101% | 101% | 76.8% | 127% | 82.1% | 90.3% | 96.5% | 98.9% | 106% | 82%
O=C(Nc1nc2ccccc2s1)c1cc(-c2ccc(F)cc2)n2nc(-c3ccccc3)cc2n1 | 68.8% | 57.5% | 51.4% | 129% | 13.5% | 53.2% | -9.36% (active) | 21.6% | 61.9% | 18.6%
c1csc([C@@H]2C[C@@H]3Cc4ccc5ccccc5c4N2O3)c1 | 78.8% | 94.3% | 70.2% | 88.7% | 107% | 82.2% | 79.8% | 75.8% | 78.3% | 95.1%
